Active and inactive are the calls of the source. The call rests on the fitted dose curve; in most records, active means well fitted inhibition curve with a large enough effect; inactive means flat fitted curve, though single readings scatter. Square brackets hold non-standard residues; d marks the D form. Peptide text beside a SMILES is read from it. * marks the point of attachment. Dolaproine = CO[C@@H]([C@@H]1CCCN1)[C@@H](C)C(=O)O; Dil = CC[C@H](C)[C@H](NC)[C@@H](CC(=O)O)OC; NMe2Val = CC(C)[C@@H](C(=O)*)N(C)C; X1 = C[C@@H](N*)[C@@H](O)c1ccccc1; NMeV = CN[C@H](C(=O)O)C(C)C
assay: Identification of antibody-drug conjugate (ADC) payloads which are substrates of ATP-binding cassette drug efflux transporters: ABCB1-HeLa-KB-8-5-11 cell line with tariquidar; conditions: KB-8-5-11 (P-gp) + tariquidar, viability, CellTiter-Glo, 48 h
Text: Antibody-drug conjugates (ADCs) feature an antibody recognizing a specific protein joined to a potent toxic payload. Numerous antibody-drug conjugates have received FDA approval; however, clinical resistance arises. Resistance mechanisms include decreased expression or mutation of the antibody target, impaired payload release, or increased expression of ATP-binding cassette (ABC) efflux transporters associated with multidrug resistance. We therefore sought to characterize the interaction of ABC multidrug transporters with ADC payloads. We performed a high-throughput screen with 27 common ADC payloads using cells lines expressing ABC transporters P-glycoprotein (P-gp, encoded by ABCB1) or ABCG2 (encoded by ABCG2). Confirmatory assays were also performed using cells transfected to express P-gp, ABCG2, or MRP1 (encoded by ABCC1). Several commonly used ADC payloads were substrates of P-gp, including calicheamicin gamma1, monomethyl auristatin E, DM1, and DM4. All the pyrrolobenzodiazepines tested - SJG136, SGD-1882, SG2057, and SG3199 - were substrates of P-gp, ABCG2, and MRP1. […] These findings highlight the risk of transporter-mediated resistance with certain ADC payloads and underscore the importance of selecting payloads that evade ABC transporter recognition in future ADC development.
HEK-293 cells were transfected with empty vector (pcDNA) or vector containing the human ABCB1 (MDR-19), ABCG2 (R-5), or ABCC1 gene (MRP1) and were maintained in EMEM with 2 mg/mL G418 added to maintain transporter expression. The HeLa derivative KB-3-1 and the P-gp overexpressing KB-8-5-11 subline were maintained in DMEM; KB-8-5-11 additionally received 100 ng/mL colchicine. H460 parental cells were obtained from the Division of Cancer Treatment and Diagnosis Tumor Repository, National Cancer Institute at Frederick, MD and were cultured in RPMI. The ABCG2 expressing subline H460 MX20 was generated by selecting H460 cells in 20 nM mitoxantrone. Media in all cases was supplemented with 10% FBS and 1% penicillin-streptomycin. We explored 27 common ADC payloads, in two orthogonal, paired cell line sets-a drug selected and transfected set for each transporter--to identify substrates of the ABC transporters P-gp and ABCG2. Compounds were sourced from Levena Biopharma (San Diego, CA), Selleck Chem (Houston, TX), ChemieTek (Indianapolis, IN), or Microsource Discovery Systems (Gaylordsville, CT). Screening was performed as previously described. Briefly, cells were plated at a density of 500 cells/well in 1536 well plates with compounds added using a 1536-head pin tool (Kalypsys, San Diego CA). Cells were incubated with cytotoxic drugs and processed with CellTiter Glo reagent (Promega, Madison, WI) to determine viability after 48 hours. P-gp substrates were identified by comparing compound activity between paired sets of low-expressing (sensitive) and over-expressing (resistant) cell lines.

SMILES	Potency
CC[C@H](C)[C@@H]([C@@H](CC(=O)N1CCC[C@H]1[C@H](OC)[C@@H](C)C(=O)N[C@H](C)[C@@H](O)c1ccccc1)OC)N(C)C(=O)[C@@H](NC(=O)[C@H](C(C)C)N(C)C)C(C)C	0.2 nM (active)
CC[C@H](C)[C@@H]([C@@H](CC(=O)N1CCC[C@H]1[C@H](OC)[C@@H](C)C(=O)N[C@@H](Cc1ccccc1)C(=O)O)OC)N(C)C(=O)[C@@H](NC(=O)[C@H](C(C)C)N(C)C)C(C)C (NMe2Val-V[Dil][Dolaproine]F-OH)	18.8 nM (active)
COc1cccc2c1C(=O)c1c(O)c3c(c(O)c1C2=O)C[C@@](O)(C(=O)CO)CC3OC1CC(N2CCOC(OC)C2)C(O)C(C)O1 (some centres not stated)	10.6 nM (active)
CC[C@H](C)[C@@H]([C@@H](CC(=O)N1CCC[C@H]1[C@H](OC)[C@@H](C)C(=O)N[C@H](C)[C@@H](O)c1ccccc1)OC)N(C)C(=O)[C@@H](NC(=O)[C@@H](NC)C(C)C)C(C)C (H-[NMeV]V[Dil][Dolaproine]-X1)	0.2 nM (active)
COc1cc2cc(c1Cl)N(C)C(=O)C[C@H](OC(=O)C(C)C)[C@]1(C)O[C@H]1[C@H](C)[C@@H]1C[C@@](O)(NC(=O)O1)[C@H](OC)C=CC=C(C)C2	0.1 nM (active)
CC[C@@]1(O)C(=O)OCc2c1cc1n(c2=O)Cc2cc3ccccc3nc2-1	375 nM (active)
CC[C@H](C)[C@@H]1NC(=O)CNC(=O)[C@H]2Cc3c([nH]c4cc(O)ccc34)S(=O)C[C@H](NC(=O)CNC1=O)C(=O)N[C@@H](CC(N)=O)C(=O)N1C[C@H](O)C[C@H]1C(=O)N[C@@H]([C@@H](C)[C@@H](O)CO)C(=O)N2 (some centres not stated)	4200 nM (active)
